An excerpt weighted towards active compounds, which were near 0.62% of everything screened.
Chronic BCR inh = qHTS Assay to Find Inhibitors of Chronic Active B-Cell Receptor Signaling; ABC-DLBCL IkBa-CBG/CBR reporter, luminescence ratio, 4 h; Potency, µM (doses to about 46.1 µM), without a hit: at the top dose activity change, negative = inhibition, actives largely listed as inhibitors; 0.05% of 340,000 active; AID 493014, 2011; active = well fitted inhibition curve with a large enough effect in the signal ratio, with a control signal flat, not every such curve was filed as active; inconclusive = small, poorly fitted or top-dose-only effect, or effect the other way, or a change in a side signal; the % refers to the signal ratio;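 note: plate controls were basal doxycycline-induced cells for no effect and cells given 10 µM MG132 for full effect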
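TMD8 human ABC-DLBCL cells with doxycycline-inducible IκBα–green luciferase fusion and unfused red luciferase, in 0.5% FBS medium; compounds up to 46 uM, 4 h at 37C. Green/red luminescence ratio, filter-overlap corrected, fitted to concentration-response curves.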
gsp ag = qHTS for Agonist of gsp, the Etiologic Mutation Responsible for Fibrous Dysplasia/McCune-Albright Syndrome: qHTS. 0.13% of 340,000 active. gsp mutant cells, cAMP HTRF, 30 min. Potency, µM (titrated, usually from 76.9 µM), inactives show at the highest dose activation (cAMP increase), actives largely listed as activators. AID 624287, 2012; active = well fitted activation curve with a large enough effect; inconclusive = small, poorly fitted or top-dose-only effect, or another doubt; inactive = no such curve, though single readings can be large or run the other way; cell line not stated here;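 note: phosphodiesterase inhibitor Ro 20-1724 added with compounds to block cAMP breakdown; nearly all actives have a fitted effect of over 60% in size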
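Cells stably selected in G418 were plated at 2000/well, grown 16-24 hr, then given compounds in DMSO with the PDE inhibitor […] (300 uM solution added) for 30 min at 37C; cAMP was read by HTRF.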
MBNL1 CUG block = qHTS Assay for Inhibitors of MBNL1-poly(CUG) RNA binding. Muscleblind-like protein 1 (Homo sapiens), Q9NR56. TR-FRET MBNL1-His/biotin-(CUG)12 binding, 665/545 ratio. Potency, µM (top dose mostly 57.5 µM), without a hit: at the top dose activity change, negative = inhibition, actives largely listed as inhibitors. 0.036% of 280,000 active. AID 2675, 2010; active = well fitted inhibition curve with a large enough effect in the signal ratio, with a control signal flat, not every such curve was filed as active; inconclusive = small, poorly fitted or top-dose-only effect, or effect the other way, or a change in a side signal; inactive = no such curve, though single readings can be large or run the other way; the % refers to the signal ratio; note: % is set by controls: 0 for no effect and ±100 for the full control effect
Target sequence (Q9NR56 whole entry, looked up): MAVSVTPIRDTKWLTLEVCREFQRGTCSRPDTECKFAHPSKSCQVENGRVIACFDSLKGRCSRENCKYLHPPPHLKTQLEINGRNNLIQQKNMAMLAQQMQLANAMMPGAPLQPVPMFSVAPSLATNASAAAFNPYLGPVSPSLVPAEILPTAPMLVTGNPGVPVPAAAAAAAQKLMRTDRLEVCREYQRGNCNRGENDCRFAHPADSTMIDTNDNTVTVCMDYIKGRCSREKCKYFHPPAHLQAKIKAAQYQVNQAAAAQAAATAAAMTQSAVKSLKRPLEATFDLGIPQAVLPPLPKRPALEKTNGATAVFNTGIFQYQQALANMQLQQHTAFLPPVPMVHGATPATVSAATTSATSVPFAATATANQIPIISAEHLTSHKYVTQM
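His-tagged MBNL1 binding to biotinylated (CUG)12 RNA was measured by TR-FRET using terbium anti-His antibody (0.055 ng/ul final) and streptavidin-XL665 (5 nM final). Compounds were titrated 92 nM to 58 uM; 60 min at room temperature.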
S-ASM inh = Inhibitors of Secretory Acid Sphingomyelinase (S-ASM): qHTS; Sphingomyelin phosphodiesterase (Homo sapiens), P17405; placental ASM, HMU-PC fluorogenic substrate, 60 min; Potency, µM (series often up to 57.5 µM), without a hit: at the top dose activity change, negative = inhibition, usual class: inhibitors; 0.006% of 340,000 active; AID 504937, 2011; active = well fitted inhibition curve with a large enough effect; inconclusive = small, poorly fitted or top-dose-only effect; inactive = no such curve, though single readings can be large or run the other way
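Steps: dispense placental human ASM, pin compound, wait 10 min at room temperature, add HMU-PC0 substrate at 9 uM final, incubate 60 min at 37 °C, add stop solution raising pH to 10, read fluorescence.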
gsp antagonist = qHTS for Antagonists of gsp, the Etiologic Mutation Responsible for Fibrous Dysplasia/McCune-Albright Syndrome: qHTS. gsp-mutant cells, cAMP HTRF, 30 min. Potency, µM (doses to about 76.9 µM), for the others: at the top dose activity change, negative = inhibition, usual class: inhibitors. 0.4% of 340,000 active. AID 624288, 2012; calls by dose curve; cell line not stated here;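 note: intracellular cAMP measured with PDE inhibitor Ro 20-1724 present during compound exposure; % is set by controls: 0 for no effect and ±100 for the full control effect; nearly all actives have a fitted effect of over 65% in size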
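Cells in G418 medium, seeded 16-24 h, 37C; buffer exchange to DPBS + 1 mM CaCl2, 0.5 mM MgCl2, 0.05% BSA; cpds in DMSO + […] (300 uM stock), 30 min 37C; HTRF cAMP detection.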
Active calls of the source: *; i = inactive; ? = inconclusive; / = not tested or not shown; [ ] = dose if it differs, or a comment. Potency is the fitted concentration of half-maximal effect.

SMILES	Chronic BCR inh	gsp ag	MBNL1 CUG block	S-ASM inh	gsp antagonist
CC(C)CCn1c(Oc2ccccc2F)nc2c1c(=O)n(C)c(=O)n2C	8.5%	/	/	/	/
CC(C)CCNC(=O)c1ccc2c(c1)ncn2C1CCCC1	?	-2.4%[15.4 µM]	-12.6%	6.8%	7.94µM*
COc1ccc(CNS(=O)(=O)c2cc(CN3C(=O)c4cccnc4C3=O)ccc2OC)cc1	0.0%	11.2µM*	?	-2.1%	15.0%
CSc1nsc2nc(=O)c(/C=C3\C=Nc4ccccc43)c(N)n12	?	-3.9%	8.1%	-12.0%	31.6µM*
COC(=O)Cn1c(CN2CCN(C(=O)c3ccco3)CC2)nc2c1c(=O)n(C)c(=O)n2C	-2.4%	?	-20.7%	-1.9%	-4.7%
Cc1cc(C)c(C#N)c(SCc2ccc(C(=O)O)cc2)n1	2.7%	-2.7%	1.5%	3.4%	39.8µM*
CCCN(C(=O)C1CC(=O)N(c2ccccc2C(C)CC)C1)C1CCS(=O)(=O)C1 (stereo not given)	-5.5%	?	/	3.7%	8.4%
CCCCSc1n[nH]c(=S)c2nc[nH]c12	/	?	/	-1.3%	7.5%
Brc1ccc(N/N=C(/N=Nc2nn[nH]n2)c2ccccc2)cc1	?	-1.1%	?	10.0%	22.4µM*
Cc1csc(=O)n1CCC(=O)OCC(=O)c1c(N)n(CC(C)C)c(=O)n(C)c1=O	23.6%	15.6%	/	1.0%	-12.2%
Cc1nnc(N2C(=O)C(=O)/C(=C(/O)c3ccc4c(c3)CC(C)O4)C2c2ccccc2F)s1 (stereo not given)	3.4%	20µM*	?	-3.5%	-13.6%
CC(=O)c1c(C)[nH]c(C(=O)OCc2csc(CC(=O)Nc3ccccc3C)n2)c1C	?	?	/	-3.1%	25.1µM*
CCOC(=O)C(C)Sc1nc(-c2ccco2)cc(C(F)(F)F)c1C#N (stereo not given)	7.0%	-19.5%	6.5%	340.2%	35.5µM*
CSc1ccc(S(=O)(=O)N(C)Cc2ccccc2)cc1	3.2%	-23.9%	-1.9%	-0.4%	35.5µM*
O=C(COC(=O)c1cc[n+]([O-])cc1)NC(=O)c1ccc(OC(F)F)cc1	1.1%	10.5%	/	4.6%	-0.1%
CCCC(=O)Nc1nc(-c2ccc(Cl)s2)cs1	?	-4.2%	/	-2.7%	0.2%
Cc1sc2ncnc(N3CCC(C(=O)NNC(=O)COc4cccc(C(F)(F)F)c4)CC3)c2c1C	?	27.8%	/	/	50.1µM*
CCN(CC(=O)NCc1cccs1)C(=O)CCC(=O)c1ccc(F)cc1	0.8%	-55.1%	/	2.0%	9.3%
Cc1n[nH]c(C)c1S(=O)(=O)N1CCCC(C(=O)N2CCN(c3ccc(Cl)cc3)CC2)C1 (stereo not given)	-1.7%	-45.1%	0.7%	-8.2%	35.5µM*
O=C(NC1CCCC1)c1cc(-c2ccc(Cl)cc2)on1	?	-8.3%	-0.5%	-2.3%	-6.8%
O=C(CC1N=C2c3ccccc3N=C(SCc3cccc(F)c3)N2C1=O)NCc1ccc2c(c1)OCO2 (stereo not given)	10.1%	/	/	/	/
CCOCCCNC(=O)c1ccc2c(c1)ncn2C1CCCC1	?	2.1%	2.2%	-0.6%	-3.9%
O=C(COC(=O)c1ccc2ccccc2n1)NC1CCCCC1	0.4%	13.6%	/	-1.6%	1.3%
O=C1/C(=C\c2ccccn2)SC(=S)N1c1ccc(S(=O)(=O)Nc2nccs2)cc1	?	0.2%[15.4 µM]	15.2%	-9.4%	39.8µM*
CC(C)(C)c1ccc(OCCC(=O)OCC(=O)Nc2ccc(N3CCOCC3)cc2)cc1	1.1%	-4.9%[15.4 µM]	/	-4.2%	4.5%
SMILES	Chronic BCR inh	gsp ag	MBNL1 CUG block	S-ASM inh	gsp antagonist
CN(CC(=O)Nc1ccc(F)c(F)c1F)C(=O)CN1C(=O)C2CCCCC2C1=O (stereo not given)	8.8%	-19.2%	1.3%	-0.2%	-5.1%
c1ccc(-c2ncnc3ccccc23)cc1	/	-2.9%	/	2.3%	-3.2%
O=C(Nc1nnc(C(F)(F)F)s1)C1COc2ccccc2O1 (stereo not given)	?	0.0%	-9.6%	-0.6%	35.5µM*
CCC(C)Sc1cc(-c2nc3cc(C)ccn3c2NC2CCCCC2)ccc1OC (stereo not given)	-1.8%	?	/	152.4%	31.6µM*
O=C(C(Cl)Cl)N1CCN(Cc2ccc3c(c2)OCO3)CC1	1.4%	-11.0%	0.3%	0.3%	-1.0%
O=C(CC(c1ccccc1)c1ccccc1O)NCc1ccccc1Cl (stereo not given)	?	0.0%	/	-0.5%	35.5µM*
CCN(CC)S(=O)(=O)c1cc([N+](=O)[O-])ccc1NNC(=O)Nc1ccc(F)cc1	?	10.6%	?	-12.9%	50.1µM*
O=C(COc1ccccc1)Nc1cccc(-c2nc3cc4ccccc4cc3[nH]2)c1	?	?	7.7%	246.4%	-2.8%
Cc1c(C(=O)N2CCOCC2)sc(NC(=O)c2ccc([N+](=O)[O-])cc2)c1C#N	8.8%	19.4%[15.4 µM]	?	-3.8%	35.5µM*
CCN(CC)S(=O)(=O)c1ccc(OC)c(NC(=O)COc2ccc3c(C)cc(=O)oc3c2)c1	7.1%	8.91µM*	339.8%	89.3%	-49.4%
COc1ccc(/C=N/NC(=O)c2[nH]c3ccc(Cl)cc3c2-c2ccccc2)c(C(=O)O)c1OC	?	-12.4%[15.4 µM]	8.6%	14.1µM*	11.0%
O=C(Nc1ccc(Oc2cccnc2)cc1)C1CCN(Cc2ccccc2F)CC1	-2.0%	-8.1%	-1.8%	0.7%	10.7%
COc1ccc(NC(=O)c2cc(-c3ccccc3)nc3c2cnn3C(C)C)cc1	-2.6%	16.8%	/	-3.5%	28.2µM*
CCn1c(=O)c([N+](=O)[O-])c(NCCc2ccccc2)c2ccccc21	4.2%	-8.0%	28.5%	-18.4%	39.8µM*
COC(=O)CCCC(=O)OC	3.5%	/	/	0.8%	-4.4%
Cc1ccc(C(=O)Nc2nc(=O)n(C)s2)cc1	?	-21.8%	-0.6%	2.5%	22.4µM*
CCCCn1c(SCC(=O)Nc2ccccc2C(F)(F)F)nc2ccsc2c1=O	2.6%	11.3%	2.8%	-2.5%	8.5%
CCOc1ccc(C(=O)Nc2ccc(C(F)(F)F)n(C)c2=O)cc1	2.2%	28.2µM*	?	2.7%	3.2%
Cc1cc(=O)[nH]c(SCC(=O)Nc2cccc(S(=O)(=O)N3CCOCC3)c2)n1	-12.3%	15.8µM*	/	0.6%	13.8%
COc1ccc(CCNC(=O)c2ccc(-c3ccc([N+](=O)[O-])cc3Cl)o2)cc1OC	?	-35.9%	?	-10.8%	31.6µM*
COc1ccc(C(=O)CSc2nnc(Cn3cnc4ccccc43)o2)cc1	1.0%	-13.3%	2.0%	-10.5%	39.8µM*
